From the supplement of paper PMC11732987, “Enantioselective OTUD7B fragment discovery through chemoproteomics screening and high-throughput optimisation” (Communications Chemistry, 2025)

Tests used:
Experiment in all cases: log2 ratio of Biotin-Ahx-Ub-VS probe labelling (fragment/DMSO); higher = less target engagement (more negative = stronger competition), active = hit call of the paper (q ≤ 0.05, log2 ratio ≤ -1)
Settings in all cases: compound concentration: 200 uM; treatment time: 3 h
USP34 = USP34 (UniProt Q70CQ2)
Sequence of USP34 (Q70CQ2 whole entry, the tested form may be a part): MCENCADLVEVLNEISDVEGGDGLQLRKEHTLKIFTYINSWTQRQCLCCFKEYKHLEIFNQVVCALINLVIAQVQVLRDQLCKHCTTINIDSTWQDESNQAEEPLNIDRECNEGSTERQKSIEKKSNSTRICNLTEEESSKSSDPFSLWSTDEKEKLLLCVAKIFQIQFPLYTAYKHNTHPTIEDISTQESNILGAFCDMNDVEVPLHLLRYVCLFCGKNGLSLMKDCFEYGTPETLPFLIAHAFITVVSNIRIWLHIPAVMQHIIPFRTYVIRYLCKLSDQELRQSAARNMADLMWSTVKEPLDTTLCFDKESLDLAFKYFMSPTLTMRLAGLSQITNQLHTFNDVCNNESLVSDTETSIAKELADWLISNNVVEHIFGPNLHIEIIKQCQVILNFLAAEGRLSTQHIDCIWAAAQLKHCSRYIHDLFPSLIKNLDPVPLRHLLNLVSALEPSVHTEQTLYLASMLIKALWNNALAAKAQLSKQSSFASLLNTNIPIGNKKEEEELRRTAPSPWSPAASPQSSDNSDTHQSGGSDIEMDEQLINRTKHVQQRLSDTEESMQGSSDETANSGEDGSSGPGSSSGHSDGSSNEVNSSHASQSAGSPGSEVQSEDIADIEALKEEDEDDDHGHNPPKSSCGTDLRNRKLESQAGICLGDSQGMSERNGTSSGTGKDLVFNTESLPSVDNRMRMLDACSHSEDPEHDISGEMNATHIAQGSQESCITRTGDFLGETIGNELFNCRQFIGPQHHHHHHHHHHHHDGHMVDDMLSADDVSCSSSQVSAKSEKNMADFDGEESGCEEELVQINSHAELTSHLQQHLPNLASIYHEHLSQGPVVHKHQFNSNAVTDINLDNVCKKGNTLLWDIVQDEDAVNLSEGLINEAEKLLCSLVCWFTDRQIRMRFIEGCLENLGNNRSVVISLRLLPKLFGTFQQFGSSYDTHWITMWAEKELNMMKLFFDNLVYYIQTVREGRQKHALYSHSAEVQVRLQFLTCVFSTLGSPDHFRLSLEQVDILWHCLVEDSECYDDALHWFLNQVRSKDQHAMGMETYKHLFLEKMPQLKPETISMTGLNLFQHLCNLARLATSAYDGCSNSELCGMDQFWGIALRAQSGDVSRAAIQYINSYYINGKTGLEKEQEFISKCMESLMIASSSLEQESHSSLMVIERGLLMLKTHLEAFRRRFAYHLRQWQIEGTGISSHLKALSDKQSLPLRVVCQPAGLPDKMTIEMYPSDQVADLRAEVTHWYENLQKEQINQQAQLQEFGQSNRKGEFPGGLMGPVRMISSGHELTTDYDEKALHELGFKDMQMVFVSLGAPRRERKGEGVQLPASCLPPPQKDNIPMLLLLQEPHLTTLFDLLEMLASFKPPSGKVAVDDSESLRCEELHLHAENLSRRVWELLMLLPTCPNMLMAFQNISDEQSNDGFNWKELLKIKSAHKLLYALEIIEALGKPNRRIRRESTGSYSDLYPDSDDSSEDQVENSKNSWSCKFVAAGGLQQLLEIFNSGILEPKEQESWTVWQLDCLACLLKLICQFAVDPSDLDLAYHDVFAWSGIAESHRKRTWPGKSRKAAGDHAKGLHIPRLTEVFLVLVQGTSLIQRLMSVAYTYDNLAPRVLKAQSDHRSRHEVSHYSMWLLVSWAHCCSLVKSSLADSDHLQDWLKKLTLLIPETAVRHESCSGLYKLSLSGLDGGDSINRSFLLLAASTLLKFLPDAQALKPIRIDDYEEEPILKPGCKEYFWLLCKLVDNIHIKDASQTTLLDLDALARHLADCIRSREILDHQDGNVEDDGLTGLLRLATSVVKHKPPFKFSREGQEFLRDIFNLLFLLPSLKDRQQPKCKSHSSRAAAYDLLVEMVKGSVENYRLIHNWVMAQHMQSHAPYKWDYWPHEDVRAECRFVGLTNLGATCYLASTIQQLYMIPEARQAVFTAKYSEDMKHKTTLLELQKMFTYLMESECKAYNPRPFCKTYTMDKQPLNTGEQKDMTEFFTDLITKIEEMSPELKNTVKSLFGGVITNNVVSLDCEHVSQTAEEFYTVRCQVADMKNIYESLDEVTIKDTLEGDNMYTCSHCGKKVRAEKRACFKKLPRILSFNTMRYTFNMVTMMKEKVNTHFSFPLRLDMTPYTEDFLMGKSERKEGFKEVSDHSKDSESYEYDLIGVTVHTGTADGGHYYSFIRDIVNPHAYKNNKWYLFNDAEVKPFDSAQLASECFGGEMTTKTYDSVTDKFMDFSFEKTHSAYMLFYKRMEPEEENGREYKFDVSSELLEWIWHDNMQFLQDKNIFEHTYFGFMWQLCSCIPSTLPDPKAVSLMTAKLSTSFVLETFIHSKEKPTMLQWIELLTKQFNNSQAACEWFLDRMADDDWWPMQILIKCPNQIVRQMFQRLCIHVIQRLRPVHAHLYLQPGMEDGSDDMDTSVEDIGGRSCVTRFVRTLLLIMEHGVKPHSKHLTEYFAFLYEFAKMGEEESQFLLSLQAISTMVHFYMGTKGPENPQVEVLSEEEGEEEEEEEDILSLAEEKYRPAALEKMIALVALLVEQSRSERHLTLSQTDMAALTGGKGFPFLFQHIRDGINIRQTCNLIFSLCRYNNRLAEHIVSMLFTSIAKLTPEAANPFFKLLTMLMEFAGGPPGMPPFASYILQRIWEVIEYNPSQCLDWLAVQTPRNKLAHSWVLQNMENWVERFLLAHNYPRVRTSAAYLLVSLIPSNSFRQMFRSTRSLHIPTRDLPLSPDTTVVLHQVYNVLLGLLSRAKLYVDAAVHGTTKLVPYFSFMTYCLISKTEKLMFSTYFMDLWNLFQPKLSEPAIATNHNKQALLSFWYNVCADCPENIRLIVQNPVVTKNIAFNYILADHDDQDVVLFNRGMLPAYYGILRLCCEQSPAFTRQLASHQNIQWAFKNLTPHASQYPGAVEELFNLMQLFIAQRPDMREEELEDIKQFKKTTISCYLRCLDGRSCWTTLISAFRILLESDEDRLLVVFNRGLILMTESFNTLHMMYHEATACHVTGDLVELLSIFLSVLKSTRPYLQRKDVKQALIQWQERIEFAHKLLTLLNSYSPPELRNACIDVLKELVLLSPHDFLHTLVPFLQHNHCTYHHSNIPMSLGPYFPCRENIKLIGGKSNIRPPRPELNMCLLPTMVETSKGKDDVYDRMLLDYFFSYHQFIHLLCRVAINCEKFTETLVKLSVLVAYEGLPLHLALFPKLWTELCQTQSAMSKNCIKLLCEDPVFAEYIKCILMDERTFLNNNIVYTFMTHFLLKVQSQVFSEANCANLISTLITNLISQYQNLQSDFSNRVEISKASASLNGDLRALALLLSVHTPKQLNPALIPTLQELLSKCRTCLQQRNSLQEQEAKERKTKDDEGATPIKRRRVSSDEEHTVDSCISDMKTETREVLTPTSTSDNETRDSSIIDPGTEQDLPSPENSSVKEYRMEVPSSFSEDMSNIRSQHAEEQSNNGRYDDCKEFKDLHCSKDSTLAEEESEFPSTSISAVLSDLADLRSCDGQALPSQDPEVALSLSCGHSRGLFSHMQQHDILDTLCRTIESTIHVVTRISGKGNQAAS
Method in brief: (§1)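 HEK293T lysate (495 µg per sample, in Tris/CHAPS/IGEPAL buffer with protease inhibitors) was treated in triplicate with fragment at 200 µM or with DMSO for 3 h. It was then treated with Biotin-Ahx-Ub-VS (0.5 µM final) for 1 h. Labelled DUBs were NeutrAvidin-enriched, digested with LysC and trypsin, and run by diaPASEF LC-MS/MS. Spectronaut label-free quantities were global-median-normalised. Values are average log2 ratios fragment/DMSO by unpaired t-test, using proteins with ≥2 unique peptides.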

USP36 = target: T1, USP36 (UniProt Q9P275)
T1 sequence (whole entry): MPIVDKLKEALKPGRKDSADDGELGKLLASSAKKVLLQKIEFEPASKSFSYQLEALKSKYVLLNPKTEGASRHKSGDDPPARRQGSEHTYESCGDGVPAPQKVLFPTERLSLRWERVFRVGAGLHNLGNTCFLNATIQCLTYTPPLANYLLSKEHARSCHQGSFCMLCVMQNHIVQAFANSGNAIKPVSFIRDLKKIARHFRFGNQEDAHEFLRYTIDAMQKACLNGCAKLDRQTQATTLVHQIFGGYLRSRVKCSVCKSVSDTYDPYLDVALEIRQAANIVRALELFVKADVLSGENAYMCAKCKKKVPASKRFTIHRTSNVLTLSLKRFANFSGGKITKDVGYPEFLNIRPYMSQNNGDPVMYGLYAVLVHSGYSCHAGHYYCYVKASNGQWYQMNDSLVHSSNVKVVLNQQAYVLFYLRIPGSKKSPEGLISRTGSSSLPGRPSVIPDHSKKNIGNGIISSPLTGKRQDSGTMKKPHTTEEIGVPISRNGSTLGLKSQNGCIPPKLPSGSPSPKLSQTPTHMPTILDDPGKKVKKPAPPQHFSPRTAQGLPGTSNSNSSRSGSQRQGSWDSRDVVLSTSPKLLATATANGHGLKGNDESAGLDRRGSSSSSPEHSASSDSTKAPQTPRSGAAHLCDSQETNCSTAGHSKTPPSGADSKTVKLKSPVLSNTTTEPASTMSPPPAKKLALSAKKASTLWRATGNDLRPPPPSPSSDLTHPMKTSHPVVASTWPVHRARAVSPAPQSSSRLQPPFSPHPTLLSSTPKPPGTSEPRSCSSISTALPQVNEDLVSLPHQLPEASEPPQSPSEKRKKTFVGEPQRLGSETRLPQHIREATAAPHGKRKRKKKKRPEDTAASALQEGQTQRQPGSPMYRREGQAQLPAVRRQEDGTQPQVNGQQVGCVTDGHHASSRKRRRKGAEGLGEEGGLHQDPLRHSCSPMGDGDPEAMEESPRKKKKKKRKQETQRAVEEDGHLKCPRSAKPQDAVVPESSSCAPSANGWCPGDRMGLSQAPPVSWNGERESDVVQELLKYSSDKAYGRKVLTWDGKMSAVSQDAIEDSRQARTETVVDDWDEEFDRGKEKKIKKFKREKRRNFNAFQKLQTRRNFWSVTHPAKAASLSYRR
Method in brief: as §1

USP38 = target: T2, USP38 (UniProt Q8NB14)
T2 sequence (whole entry): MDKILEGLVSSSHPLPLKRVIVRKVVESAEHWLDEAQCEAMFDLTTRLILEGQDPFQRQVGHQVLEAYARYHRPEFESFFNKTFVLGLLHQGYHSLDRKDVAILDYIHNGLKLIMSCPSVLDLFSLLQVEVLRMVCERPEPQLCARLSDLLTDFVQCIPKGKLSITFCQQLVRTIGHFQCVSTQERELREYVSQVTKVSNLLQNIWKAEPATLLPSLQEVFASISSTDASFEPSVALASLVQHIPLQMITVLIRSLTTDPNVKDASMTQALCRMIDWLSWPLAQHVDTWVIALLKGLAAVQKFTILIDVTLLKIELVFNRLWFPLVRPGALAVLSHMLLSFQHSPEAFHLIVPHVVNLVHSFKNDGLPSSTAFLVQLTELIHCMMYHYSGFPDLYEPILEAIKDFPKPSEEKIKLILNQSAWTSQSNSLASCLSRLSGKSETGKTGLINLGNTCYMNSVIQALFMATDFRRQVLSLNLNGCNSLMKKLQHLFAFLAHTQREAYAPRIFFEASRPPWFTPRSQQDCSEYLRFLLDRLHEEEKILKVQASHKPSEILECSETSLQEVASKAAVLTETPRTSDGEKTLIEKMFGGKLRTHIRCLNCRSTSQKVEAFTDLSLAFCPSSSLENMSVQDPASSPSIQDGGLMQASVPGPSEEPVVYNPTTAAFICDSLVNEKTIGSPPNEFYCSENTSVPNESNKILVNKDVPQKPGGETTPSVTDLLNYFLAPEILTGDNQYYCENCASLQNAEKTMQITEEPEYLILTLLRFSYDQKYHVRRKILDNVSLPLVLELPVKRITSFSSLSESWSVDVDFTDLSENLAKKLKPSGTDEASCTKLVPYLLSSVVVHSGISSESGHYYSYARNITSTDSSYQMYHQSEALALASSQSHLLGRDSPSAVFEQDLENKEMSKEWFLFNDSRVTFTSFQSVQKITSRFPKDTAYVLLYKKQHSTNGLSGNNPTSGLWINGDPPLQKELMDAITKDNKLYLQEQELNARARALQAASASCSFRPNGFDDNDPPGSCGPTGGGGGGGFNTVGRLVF
Method in brief: as §1

USP39 = target: T3, USP39 (UniProt Q53GS9)
T3 sequence (whole entry): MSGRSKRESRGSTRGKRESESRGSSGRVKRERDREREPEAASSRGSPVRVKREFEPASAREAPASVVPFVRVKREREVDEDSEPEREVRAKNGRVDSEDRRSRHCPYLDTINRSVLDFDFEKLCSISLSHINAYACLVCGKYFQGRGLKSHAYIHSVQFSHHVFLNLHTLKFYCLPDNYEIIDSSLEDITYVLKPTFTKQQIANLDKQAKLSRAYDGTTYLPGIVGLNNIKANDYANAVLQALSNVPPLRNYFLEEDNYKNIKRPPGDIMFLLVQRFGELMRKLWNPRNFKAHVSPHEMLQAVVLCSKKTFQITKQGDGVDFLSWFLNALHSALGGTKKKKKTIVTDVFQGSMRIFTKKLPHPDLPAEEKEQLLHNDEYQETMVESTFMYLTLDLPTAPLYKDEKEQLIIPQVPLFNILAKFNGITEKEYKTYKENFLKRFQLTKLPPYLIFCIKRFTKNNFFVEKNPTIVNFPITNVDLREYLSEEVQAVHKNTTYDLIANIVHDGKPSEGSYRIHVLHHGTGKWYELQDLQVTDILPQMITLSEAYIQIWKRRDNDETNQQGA
Method in brief: as §1

USP4 = target: T4, USP4 (UniProt Q13107)
T4 sequence (whole entry): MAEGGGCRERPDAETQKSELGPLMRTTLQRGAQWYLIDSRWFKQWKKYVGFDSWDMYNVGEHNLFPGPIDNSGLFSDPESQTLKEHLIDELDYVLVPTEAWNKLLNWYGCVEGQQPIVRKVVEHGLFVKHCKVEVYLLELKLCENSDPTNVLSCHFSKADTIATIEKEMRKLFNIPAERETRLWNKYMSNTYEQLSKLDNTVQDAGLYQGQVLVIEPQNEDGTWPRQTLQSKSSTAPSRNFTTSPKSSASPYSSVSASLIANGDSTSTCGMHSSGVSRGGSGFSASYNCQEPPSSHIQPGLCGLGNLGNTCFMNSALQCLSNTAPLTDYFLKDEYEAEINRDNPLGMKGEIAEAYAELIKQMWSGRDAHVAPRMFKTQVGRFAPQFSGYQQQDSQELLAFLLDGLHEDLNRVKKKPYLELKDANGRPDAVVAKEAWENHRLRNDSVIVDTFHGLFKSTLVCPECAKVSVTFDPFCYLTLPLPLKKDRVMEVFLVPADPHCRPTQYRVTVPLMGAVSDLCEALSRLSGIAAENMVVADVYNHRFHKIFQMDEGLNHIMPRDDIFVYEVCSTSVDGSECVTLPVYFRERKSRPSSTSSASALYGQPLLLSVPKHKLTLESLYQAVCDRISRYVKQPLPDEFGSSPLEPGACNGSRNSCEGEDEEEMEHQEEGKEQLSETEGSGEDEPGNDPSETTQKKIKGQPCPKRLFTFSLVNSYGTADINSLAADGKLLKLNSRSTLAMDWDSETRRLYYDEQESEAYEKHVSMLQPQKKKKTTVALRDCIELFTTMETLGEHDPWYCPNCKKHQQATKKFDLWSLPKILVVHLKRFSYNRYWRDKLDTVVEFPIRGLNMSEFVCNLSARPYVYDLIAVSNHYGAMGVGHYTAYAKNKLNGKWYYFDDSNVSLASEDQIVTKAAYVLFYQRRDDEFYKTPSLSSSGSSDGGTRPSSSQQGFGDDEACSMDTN
Method in brief: as §1

Measured: log2 ratio of Biotin-Ahx-Ub-VS probe labelling

Cl.O=C(CCl)NCCc1ncc(F)cc1F
inactive: USP34 -0.216 | USP36 -0.308 | USP38 -0.203 | USP39 -0.202 | USP4 0.0209
